Source: PubChem (National Center for Advancing Translational Sciences (NCATS))
Shown are actives, neighbours in structure and some others; about 4.2% of the full set was active somewhere.
PLK1 PBD inh = blocks phosphopeptide binding to human PLK1 polo-box domain | Plk1 PBD binding of FITC phosphopeptide, fluorescence polarization | Potency, µM, most hits filed as inhibitors | actives 2.8% (n = 360,000) | AID 720504; further: series mostly up to about 57 µM; nearly all actives have a fitted effect of over 65% in size
Target sequence (P53350 whole entry, looked up, the tested form may be a part): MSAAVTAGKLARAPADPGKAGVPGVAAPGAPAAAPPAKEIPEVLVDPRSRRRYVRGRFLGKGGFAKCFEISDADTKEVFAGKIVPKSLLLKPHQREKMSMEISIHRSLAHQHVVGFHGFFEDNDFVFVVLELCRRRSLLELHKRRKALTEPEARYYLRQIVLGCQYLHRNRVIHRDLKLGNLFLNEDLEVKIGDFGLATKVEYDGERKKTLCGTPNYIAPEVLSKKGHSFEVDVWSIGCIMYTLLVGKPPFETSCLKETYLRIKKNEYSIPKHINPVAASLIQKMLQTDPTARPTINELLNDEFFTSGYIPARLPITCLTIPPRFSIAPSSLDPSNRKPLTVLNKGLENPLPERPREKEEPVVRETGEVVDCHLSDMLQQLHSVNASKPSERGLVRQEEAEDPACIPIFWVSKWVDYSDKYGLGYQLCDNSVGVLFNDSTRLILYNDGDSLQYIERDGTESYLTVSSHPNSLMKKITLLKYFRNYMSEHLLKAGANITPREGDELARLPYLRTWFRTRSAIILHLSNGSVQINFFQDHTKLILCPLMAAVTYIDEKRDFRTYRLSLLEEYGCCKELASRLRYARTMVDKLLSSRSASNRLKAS
VDR inhibitor = vitamin D3 receptor (human) inhibition; Potency, µM, most hits filed as inhibitors; actives 0.93% (n = 400,000); AID 504847; VDR-SRC2-3 peptide fluorescence polarization, 2 h; P11473
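FP read-out; VDR + SRC2-3 coactivator peptide; 23 nl compound by pintool; 2 h RT incubation; reagents held at 4 deg C, protected from light.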
Sfp PPTase inh = blocks B. subtilis Sfp PPTase activity. Biochemical Sfp PPTase activity, qHTS. Potency, µM, most hits filed as inhibitors. actives 3.5% (n = 310,000);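 further: the enzyme is Sfp with the accession as filed and its product quenches rhodamine fluorescence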
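With Hepes-Na pH 7.6 buffer containing 10 mM MgCl2, Sfp (15 nM) modified BHQ-2-YbbR (12.5 uM) using rhodamine-CoA (5 uM). Two reads 30 minutes apart at 525/598 nm yielded each well's rate.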
ALOX12 inh = blocks human arachidonate 12S-lipoxygenase. Potency, µM (doses to about 108 µM), hits mostly inhibitors. P18054. actives 1.1% (n = 580,000). AID 1671190. purified 12hLO, xylenol orange hydroperoxide absorbance
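Hydroperoxide product was detected by ferrous iron/xylenol orange as the 573 to 405 nm absorbance ratio. Arachidonic acid at 40 uM (final) was turned over for 30 min at room temperature by 150 nM human 12hLO, pH 7.0 Hepes buffer, after 15 min compound preincubation.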
Hits are given with their value. The call rests on the fitted dose curve; in most records, active means well fitted curve in the direction sought with a large enough effect; inconclusive means small, poorly fitted or top-dose-only effect, or another doubt; inactive means no such curve, though single readings can be large; an effect the other way counts as inactive or inconclusive.

How did CC1=C(C(=O)OCc2ccccc2)C(c2ccc([N+](=O)[O-])cc2)NC(=O)N1C (stereo not given) do in these assays?
PLK1 PBD inh: inactive; VDR inhibitor: inactive; Sfp PPTase inh: inactive; ALOX12 inh: inactive

What do the screens show for `NC(=O)[C@H](CC1CCCCC1)NC(=O)[C@H]1CN(C(=O)c2cccc(F)c2)CCN1C(=O)C1CCNCC1`?
ALOX12 inh: inactive

How did O=C(CC1SC(=Nc2ccccc2)N(CCCO)C1=O)Nc1ccc(Cl)cc1 (stereo not given) do in these assays?
PLK1 PBD inh: inactive; VDR inhibitor: inactive; Sfp PPTase inh: inactive

Results for COc1cc2c(cc1OC)CN(CCC(=O)c1ccc(Br)cc1)CC2 ?
PLK1 PBD inh: 4.7µM; VDR inhibitor: 71µM; Sfp PPTase inh: inactive; ALOX12 inh: inconclusive

How did CCOc1ccc(-c2nnn(CCC#N)n2)cc1OC do in these assays?
PLK1 PBD inh: 19µM; VDR inhibitor: inconclusive; Sfp PPTase inh: inactive; ALOX12 inh: inactive

Results for COc1ccc(-c2nc(-c3ccc(NC(=O)c4ccncc4)cc3)no2)cc1OC ?
PLK1 PBD inh: inactive; VDR inhibitor: inactive; Sfp PPTase inh: inactive

What do the screens show for `CC(=O)N1CCC([C@@H]2CN(C(=O)COc3ccccc3)C[C@H]2CO)CC1`?
ALOX12 inh: inactive

How did Cc1ccc(C(=O)Nc2nnc(-c3ccco3)o2)cc1C do in these assays?
PLK1 PBD inh: inactive; VDR inhibitor: inactive; Sfp PPTase inh: inactive; ALOX12 inh: inactive

How did CC(=O)c1ccc(NC(=O)c2ccc3nc(-c4ccco4)c(-c4ccco4)nc3c2)cc1 do in these assays?
PLK1 PBD inh: 24µM; VDR inhibitor: inconclusive; Sfp PPTase inh: 13µM

How did CC(C)(C)c1ccc(-n2nc(C(N)=O)c(O)cc2=O)cc1 do in these assays?
PLK1 PBD inh: 4.7µM; VDR inhibitor: inconclusive; Sfp PPTase inh: inactive; ALOX12 inh: inactive

Results for O=C(O)c1cc(-c2c[nH]c3ccccc23)nc2cc3ccccc3cc12 ?
Sfp PPTase inh: inactive; ALOX12 inh: 13µM

Results for CC1(C)CC(c2nc(-c3ccc(Br)cc3)cs2)CCS1 (stereo not given) ?
PLK1 PBD inh: 3.77µM; VDR inhibitor: inconclusive; Sfp PPTase inh: inactive; ALOX12 inh: inconclusive

Results for COc1cc(/C=C2\SC(=S)N(CCC(=O)N3CCN(C)CC3)C2=O)cc(OC)c1OC ?
PLK1 PBD inh: inactive; VDR inhibitor: inactive; Sfp PPTase inh: inactive; ALOX12 inh: inactive

Results for COc1ccc(CNC(=O)c2ccc3c(c2)N(Cc2cccc(Cl)c2)C(=O)c2ccccc2S3)c(OC)c1 ?
VDR inhibitor: inactive; ALOX12 inh: inactive

How did Cc1cc(=O)oc2cc(OCC(=O)OCC(=O)NC(C)C)ccc12 do in these assays?
PLK1 PBD inh: inactive; VDR inhibitor: inactive; Sfp PPTase inh: inactive; ALOX12 inh: inactive

Results for CN1CCN(CC(=O)Nc2nc(-c3c[nH]c4ccccc34)cs2)CC1 ?
PLK1 PBD inh: inactive; VDR inhibitor: inactive; Sfp PPTase inh: inactive; ALOX12 inh: inconclusive

How did CCOC(=O)c1ccc(NC(=O)CC2Sc3ncnn3C2=O)cc1 (stereo not given) do in these assays?
PLK1 PBD inh: inconclusive; VDR inhibitor: inactive; Sfp PPTase inh: 22.4µM; ALOX12 inh: inactive

Results for CCCS(=O)(=O)Nc1cccc(-c2cn3c(n2)SCC3)c1 ?
PLK1 PBD inh: inconclusive; VDR inhibitor: inactive; Sfp PPTase inh: inactive; ALOX12 inh: inactive

How did COc1ccc(N(CC(=O)Nc2cc(C)ccc2C)S(=O)(=O)c2ccccc2[N+](=O)[O-])c(OC)c1 do in these assays?
PLK1 PBD inh: 12µM; VDR inhibitor: inactive; Sfp PPTase inh: inactive; ALOX12 inh: inconclusive

How did CCSc1nnc(NC(=O)C(C(F)(F)F)C(F)(F)F)s1 do in these assays?
PLK1 PBD inh: 13µM; VDR inhibitor: inactive; Sfp PPTase inh: inactive; ALOX12 inh: inconclusive

How did COC(=O)c1ccccc1NC(=O)c1sc(=S)n(C)c1N do in these assays?
PLK1 PBD inh: 5.97µM; VDR inhibitor: inactive; Sfp PPTase inh: 25.1µM; ALOX12 inh: inconclusive

What do the screens show for `Nn1c(SCC(=O)Nc2cccnc2Cl)nnc1-c1ccccc1`?
PLK1 PBD inh: 4.74µM; VDR inhibitor: 79.4µM

What do the screens show for `Cc1ccsc1/C=N/Nc1ncnc2nc[nH]c12`?
PLK1 PBD inh: inactive; VDR inhibitor: inactive; Sfp PPTase inh: 50µM; ALOX12 inh: inactive

Results for COC[C@@H]1CN(Cc2cccc(C#N)c2)C[C@H]1C(=O)NC1CC1 ?
ALOX12 inh: inactive

How did COC(=O)C1=C(C)NC(=O)/C1=C\c1cc(C)n(-c2ccc(F)cc2)c1C do in these assays?
PLK1 PBD inh: inactive; VDR inhibitor: inactive; Sfp PPTase inh: 35µM; ALOX12 inh: inactive

How did Cc1ccc(S(=O)(=O)N2CCN(CCC#N)CC2)cc1 do in these assays?
PLK1 PBD inh: inactive; VDR inhibitor: inactive; Sfp PPTase inh: 79µM; ALOX12 inh: inconclusive

Results for CCOc1ccc(NC(=O)C2CCCN(S(=O)(=O)c3ccc4[nH]c(=O)ccc4c3)C2)cc1 (stereo not given) ?
PLK1 PBD inh: 27µM; VDR inhibitor: inactive; Sfp PPTase inh: inactive; ALOX12 inh: inconclusive

How did O=C(NCCc1ccccc1)c1ccc2c(=O)[nH]c3c(C(=O)NCC4CCCO4)sc(=S)n3c2c1 (stereo not given) do in these assays?
PLK1 PBD inh: 30µM; VDR inhibitor: 79µM; Sfp PPTase inh: inactive; ALOX12 inh: inconclusive

What do the screens show for `COc1cc(OC)c2c(-c3ccccc3)cc(=O)oc2c1C(CCN1CCCC(C)C1)c1ccc2c(c1)OCO2` (stereo not given)?
PLK1 PBD inh: inactive; VDR inhibitor: inactive; Sfp PPTase inh: inconclusive; ALOX12 inh: inconclusive

What do the screens show for `Cc1ccc(NC(=O)CSCC(=O)Nc2ncc3c(n2)CC(c2ccco2)CC3=O)cc1` (stereo not given)?
PLK1 PBD inh: inactive; VDR inhibitor: inactive; Sfp PPTase inh: 14.1µM; ALOX12 inh: inactive

Results for Cc1cc(=O)[nH]c(N/N=C/c2sccc2C)n1 ?
PLK1 PBD inh: inactive; VDR inhibitor: inactive; Sfp PPTase inh: 13µM; ALOX12 inh: inactive

Results for Cc1cc2c(=Cc3ccc(N(C)C)cc3)c3ccccc3n2[n+]1C ?
PLK1 PBD inh: inactive; VDR inhibitor: inactive; ALOX12 inh: inactive

What do the screens show for `CC(=O)Nc1ccc(NC(=O)C(C)OC(=O)C2CCC2)cc1` (stereo not given)?
PLK1 PBD inh: inactive; VDR inhibitor: inactive; ALOX12 inh: inactive

Results for Cc1ccc(C(=O)N/N=C\c2ccccn2)cn1 ?
PLK1 PBD inh: inactive; VDR inhibitor: inactive; Sfp PPTase inh: 7.1µM; ALOX12 inh: inactive

Results for Cc1ccc(-c2cc(C(=O)Nc3ccc(F)cc3)c3ccccc3n2)o1 ?
ALOX12 inh: 3.2µM

How did CC1C(=O)NN=C1C(=O)N/N=C/c1ccco1 (stereo not given) do in these assays?
PLK1 PBD inh: 26.7µM; VDR inhibitor: inactive; Sfp PPTase inh: inactive; ALOX12 inh: inactive

How did c1ccc(CCNc2nc(-c3c[nH]c4ccccc34)cs2)cc1 do in these assays?
ALOX12 inh: 44.7µM

Results for COc1ccc(C(=O)n2nc(-c3ccco3)nc2NCc2cccs2)cc1OC ?
VDR inhibitor: inactive; ALOX12 inh: 7.94µM
